Data reported in PubChem BioAssay AID1159580 (chemical genetic matrix, 2015).
“And” between values parts separate entries of the source, which are not always exact repeats. Identical values can stand only once. In all, about 5,500 compounds went through this assay and about 2,000 (36%) were called active. Roughly 18% stayed inconclusive and do not appear here. The list shows a part of the results. Unmarked numbers belong to inactive results. Rule as the data show it: active = normalized growth mostly below about 0.91 (no sharp cut-off); inconclusive = no clear call, values can overlap the other calls; inactive = mostly above about 0.92.

Experiment: chemical genetic growth profiling, strain panel (AID 1159580);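 also: tested at 20 µM; growth read once vehicle control cultures reached saturation at 30 °C; 1 = growth at the plate median or of vehicle wells; lower values mean less growth of the strain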
Conditions: S. cerevisiae deletion strains, growth OD

Q: For CCN(CC)C(C)CN1c2ccccc2Sc2ccccc21 (configuration not stated), which normalized growth (locus YAL013W, strain DEP1, hits give low values) is on record?
A: 0.983

Q: What about the normalized growth (locus YAL021C, strain ccr4, hits give low values) of the same molecule?
A: 0.399 (active)

Q: And the normalized growth (locus YAL026C, strain drs2, hits give low values)?
A: 0.77 (active)

Q: What about the normalized growth (locus YAL030W, strain snc1, hits give low values) of the same molecule?
A: 0.965

Q: And the normalized growth (locus YBL061C, strain skt5, hits give low values)?
A: 0.909 (active)

Q: What about the normalized growth (locus YBR009C, strain hhf1, hits give low values) of the same molecule?
A: 0.925

Q: What about the normalized growth (locus YBR021W, strain FUR4, hits give low values) of the same molecule?
A: 0.852

Q: What about the normalized growth (locus YBR023C, strain chs3, hits give low values) of the same molecule?
A: 0.889 (active)

Q: What about the normalized growth (locus YBR171W, strain sec66, hits give low values) of the same molecule?
A: 0.998

Q: And the normalized growth (locus YBR229C, strain ROT2, hits give low values)?
A: 0.982

Q: And the normalized growth (locus YBR231C, strain swc5, hits give low values)?
A: 0.937

Q: What about the normalized growth (locus YBR279W, strain paf1, hits give low values) of the same molecule?
A: 0.896 (active)

Q: What about the normalized growth (locus YCL011C, strain gbp2, hits give low values) of the same molecule?
A: 0.953

Q: What about the normalized growth (locus YCL016C, strain dcc1, hits give low values) of the same molecule?
A: 0.923

Q: And the normalized growth (locus YCL029C, strain bik1, hits give low values)?
A: 0.933

Q: What about the normalized growth (locus YCL061C, strain MRC1, hits give low values) of the same molecule?
A: 0.932

Q: And the normalized growth (locus YCL069W, strain vba3, hits give low values)?
A: 0.947

Q: What about the normalized growth (locus YCR088W, strain abp1, hits give low values) of the same molecule?
A: 0.986

Q: And the normalized growth (locus YDL005C, strain med2, hits give low values)?
A: 1

Q: What about the normalized growth (locus YDL035C, strain GPR1, hits give low values) of the same molecule?
A: 0.917

Q: What about the normalized growth (locus YDL040C, strain nat1, hits give low values) of the same molecule?
A: 1

Q: And the normalized growth (locus YDL074C, strain BRE1, hits give low values)?
A: 0.864

Q: And the normalized growth (locus YDL101C, strain DUN1, hits give low values)?
A: 0.978

Q: What about the normalized growth (locus YDL134C, strain PPH21, hits give low values) of the same molecule?
A: 0.966

Q: What about the normalized growth (locus YDL185W, strain tfp1, hits give low values) of the same molecule?
A: 0.947

Q: And the normalized growth (locus YDL192W, strain arf1, hits give low values)?
A: 0.97

Q: What about the normalized growth (locus YDR001C, strain nth1, hits give low values) of the same molecule?
A: 0.987

Q: And the normalized growth (locus YDR069C, strain doa4, hits give low values)?
A: 0.973

Q: What about the normalized growth (locus YDR101C, strain arx1, hits give low values) of the same molecule?
A: 0.967

Q: What about the normalized growth (locus YDR137W, strain rgp1, hits give low values) of the same molecule?
A: 1.14

Q: And the normalized growth (locus YDR150W, strain NUM1, hits give low values)?
A: 0.977

Q: What about the normalized growth (locus YDR159W, strain sac3, hits give low values) of the same molecule?
A: 0.775 (active)

Q: And the normalized growth (locus YDR162C, strain NBP2, hits give low values)?
A: 0.987

Q: What about the normalized growth (locus YDR195W, strain ref2) of the same molecule?
A: 1.23 [resistant] (active)

Q: And the normalized growth (locus YDR297W, strain sur2, hits give low values)?
A: 0.939

Q: What about the normalized growth (locus YDR318W, strain mcm21, hits give low values) of the same molecule?
A: 0.926

Q: And the normalized growth (locus YDR334W, strain swr1, hits give low values)?
A: 1.03

Q: What about the normalized growth (locus YDR335W, strain msn5, hits give low values) of the same molecule?
A: 0.959

Q: And the normalized growth (locus YDR388W, hits give low values)?
A: 0.914 (active)

Q: What about the normalized growth (locus YDR392W, strain spt3, hits give low values) of the same molecule?
A: 0.911

Q: What about the normalized growth (locus YDR502C, strain sam2, hits give low values) of the same molecule?
A: 0.954

Q: And the normalized growth (locus YEL003W, strain gim4, hits give low values)?
A: 0.984

Q: What about the normalized growth (locus YEL037C, strain rad23, hits give low values) of the same molecule?
A: 0.984

Q: What about the normalized growth (locus YEL061C, strain CIN8 (second series), hits give low values) of the same molecule?
A: 0.992

Q: What about the normalized growth (locus YEL061C, strain CIN8, hits give low values) of the same molecule?
A: 0.991

Q: And the normalized growth (locus YER015W, strain faa2, hits give low values)?
A: 0.937

Q: What about the normalized growth (locus YER016W, strain bim1, hits give low values) of the same molecule?
A: 0.921 (active)

Q: What about the normalized growth (locus YER110C, hits give low values) of the same molecule?
A: 0.956

Q: And the normalized growth (locus YER111C, strain swi4, hits give low values)?
A: 0.987

Q: And the normalized growth (locus YER155C, strain BEM2 (second series), hits give low values)?
A: 0.751 (active)

Q: And the normalized growth (locus YER155C, strain BEM2, hits give low values)?
A: 0.964

Q: And the normalized growth (locus YER167W, strain BCK2, hits give low values)?
A: 0.909

Q: And the normalized growth (locus YFR010W, strain ubp6, hits give low values)?
A: 0.914

Q: And the normalized growth (locus YGL078C, strain dbp3, hits give low values)?
A: 0.98

Q: What about the normalized growth (locus YGL086W, strain mad1, hits give low values) of the same molecule?
A: 0.952

Q: What about the normalized growth (locus YGL167C, strain pmr1, hits give low values) of the same molecule?
A: 0.999

Q: What about the normalized growth (locus YGL173C, strain kem1, hits give low values) of the same molecule?
A: 0.898 (active)

Q: And the normalized growth (locus YGL227W, strain vid30, hits give low values)?
A: 0.995

Q: What about the normalized growth (locus YGL240W, strain doc1, hits give low values) of the same molecule?
A: 0.799 (active)

Q: What about the normalized growth (locus YGL248W, strain PDE1, hits give low values) of the same molecule?
A: 0.957

Q: What about the normalized growth (locus YGL253W, strain hxk2, hits give low values) of the same molecule?
A: 0.907 (active)

Q: What about the normalized growth (locus YGR078C, strain PAC10, hits give low values) of the same molecule?
A: 0.905

Q: What about the normalized growth (locus YGR135W, strain pre9, hits give low values) of the same molecule?
A: 0.918

Q: What about the normalized growth (locus YGR229C, strain SMI1, hits give low values) of the same molecule?
A: 0.904

Q: What about the normalized growth (locus YGR252W, strain gcn5, hits give low values) of the same molecule?
A: 0.72 (active)

Q: What about the normalized growth (locus YHR013C, strain ard1, hits give low values) of the same molecule?
A: 0.972

Q: What about the normalized growth (locus YHR027C, strain rpn1, hits give low values) of the same molecule?
A: 0.796 (active)

Q: What about the normalized growth (locus YHR030C, strain SLT2, hits give low values) of the same molecule?
A: 0.976 and 1.03

Q: What about the normalized growth (locus YHR079C, strain IRE1 (second series), hits give low values) of the same molecule?
A: 0.935

Q: And the normalized growth (locus YHR079C, strain IRE1, hits give low values)?
A: 1.06

Q: What about the normalized growth (locus YHR094C, strain hxt1, hits give low values) of the same molecule?
A: 0.95

Q: And the normalized growth (locus YHR129C, strain ARP1, hits give low values)?
A: 0.986

Q: What about the normalized growth (locus YHR142W, strain chs7, hits give low values) of the same molecule?
A: 0.863 (active)

Q: What about the normalized growth (locus YHR200W, strain rpn10, hits give low values) of the same molecule?
A: 0.95

Q: What about the normalized growth (locus YIL066C, strain RNR3, hits give low values) of the same molecule?
A: 0.97

Q: What about the normalized growth (locus YIL073C, strain SPO22, hits give low values) of the same molecule?
A: 0.767

Q: And the normalized growth (locus YIL125W, strain kgd1, hits give low values)?
A: 0.98

Q: What about the normalized growth (locus YIR030C, strain dcg1, hits give low values) of the same molecule?
A: 0.953

Q: And the normalized growth (locus YJL092W, strain hpr5, hits give low values)?
A: 0.954

Q: What about the normalized growth (locus YJL095W, strain BCK1 (second series), hits give low values) of the same molecule?
A: 0.946

Q: What about the normalized growth (locus YJL095W, strain BCK1, hits give low values) of the same molecule?
A: 0.861 and 1.02

Q: And the normalized growth (locus YJL115W, strain asf1, hits give low values)?
A: 0.992

Q: And the normalized growth (locus YJL129C, strain trk1, hits give low values)?
A: 1.04

Q: And the normalized growth (locus YJL134W, strain LCB3, hits give low values)?
A: 0.986

Q: And the normalized growth (locus YJL154C, strain vps35, hits give low values)?
A: 0.975

Q: What about the normalized growth (locus YJL164C, strain tpk1, hits give low values) of the same molecule?
A: 0.928

Q: What about the normalized growth (locus YJL166W, strain qcr8, hits give low values) of the same molecule?
A: 0.898 (active)

Q: And the normalized growth (locus YJL168C, strain set2, hits give low values)?
A: 0.961

Q: What about the normalized growth (locus YJL187C, strain SWE1 (second series), hits give low values) of the same molecule?
A: 0.957

Q: What about the normalized growth (locus YJL187C, strain SWE1, hits give low values) of the same molecule?
A: 0.911 (active)

Q: And the normalized growth (locus YJR043C, strain POL32, hits give low values)?
A: 0.903

Q: And the normalized growth (locus YJR066W, strain TOR1, hits give low values)?
A: 0.872
